CYP2C19 act: human CYP2C19 activators, primary screen, biochemical, luminescence. Cytochrome P450 2C19 (Homo sapiens), P33261. recombinant CYP2C19, luciferin-H EGE luminescence; active compounds read high; 0 = fully inhibited enzyme, 1 = untreated enzyme. activation factor at 5 µM. 96,000 tested, under 10 active;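 active = activation factor of at least 2 at 5 µM in the primary screen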;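 also: 0 = wells with 2.5 mM tranylcypromine and 1 = vehicle-only wells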
Target sequence (P33261 whole entry, looked up): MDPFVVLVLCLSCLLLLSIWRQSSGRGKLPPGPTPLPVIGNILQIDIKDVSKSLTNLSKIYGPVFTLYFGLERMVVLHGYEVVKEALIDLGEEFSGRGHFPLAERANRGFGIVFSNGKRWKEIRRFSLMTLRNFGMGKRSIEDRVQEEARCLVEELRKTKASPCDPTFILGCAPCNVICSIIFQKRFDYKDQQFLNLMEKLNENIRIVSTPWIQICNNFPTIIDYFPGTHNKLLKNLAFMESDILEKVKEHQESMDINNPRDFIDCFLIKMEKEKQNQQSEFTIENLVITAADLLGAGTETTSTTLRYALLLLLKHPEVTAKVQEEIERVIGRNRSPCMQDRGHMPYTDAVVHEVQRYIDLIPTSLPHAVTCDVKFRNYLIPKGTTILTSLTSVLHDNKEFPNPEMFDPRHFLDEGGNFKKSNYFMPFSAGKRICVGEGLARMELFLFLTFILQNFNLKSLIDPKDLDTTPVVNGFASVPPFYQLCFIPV
CYP2C9 act: human CYP2C9 activators, primary screen, biochemical, luminescence; Cytochrome P450 2C9 (Homo sapiens), P11712; recombinant CYP2C9, luciferin-H conversion; active compounds read high; factor 1 = untreated enzyme, 0 = blocked; activation factor at 5 µM; 96,000 tested, 1.4% active; AID 1024, 2008;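 active = activation factor of 2 or more for CYP2C9 at a 5 µM dose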;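 also: 0 = sulfaphenazole-blocked wells and 1 = vehicle-only wells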
sEH inhibitor: soluble epoxide hydrolase inhibitors, primary screen, biochemical, human sEH; Bifunctional epoxide hydrolase 2 (Homo sapiens), P34913; recombinant human sEH enzymatic activity assay; inhibition, % at 2 µM; 91,000 tested, 0.34% active; in the data active = inhibition above about 80%
sEH activator: soluble epoxide hydrolase activators, primary screen, biochemical, human sEH; Bifunctional epoxide hydrolase 2 (Homo sapiens), P34913; purified human sEH enzymatic activity, activator screen; activation, % at 2 µM; 91,000 tested, 0.04% active; AID 717, 2007; in the data active = activation above about 37%
CYP2C9 inhib: blockers of cytochrome P450 2C9 activity – biochemical, luminescence, ADME assay, primary screen. P11712. CYP2C9 Supersomes, luciferin-H conversion. inhibition, % at 5 µM. 96,000 tested, 20% active. AID 777, 2007;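 active = blocking of liver enzyme CYP2C9 beyond about 50% at 5 µM, limit read from the data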
CYP2C19 inhib: blockers of cytochrome P450 2C19 activity – biochemical, luminescence, ADME assay, primary screen. P33261. inhibition, % at 5 µM. CYP2C19 Supersomes, luciferin-H EGE luminescence, 30 min. 96,000 tested, 21% active;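 active = CYP2C19 inhibition above a set limit at 5 µM in the primary screen, cut at about 50% in these data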;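 also: plate controls were negative control wells for no effect and 2.5 mM tranylcypromine positive control for full effect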
* marks the source's active call; other numbers are inactive results; nt = not tested or not shown. Only some compounds are listed: those with a hit (about 27% of all), similar ones and a draw of the others.

SMILES	CYP2C19 act	CYP2C9 act	sEH inhibitor	sEH activator	CYP2C9 inhib	CYP2C19 inhib
C/C(=N/NS(=O)(=O)c1ccc(Br)cc1)c1ccc(NC(=O)c2ccc(C)o2)cc1	0.5	0	9.3	-6.3	97.8*	49.7
O=C(Nc1ccccc1)NC1(C(=O)NCc2ccco2)CCCCC1	0.9	0.6	-11.0	11.1	40.3	14.8
COc1ccc(-n2c(COc3cccc(C)c3)nnc2SCC(=O)NCc2ccco2)cc1	0.7	0.8	-7.6	6.1	20.8	27.6
CCN(C(=O)COc1ccccc1)c1nnc(-c2cccnc2)s1	0.8	0.7	1.5	0.0	32.3	20.4
CC1CCCC(NC(=O)COC(=O)c2ccc3ccccc3n2)C1C (stereo unspecified)	0.4	0.6	7.8	-5.6	40.1	61.5*
CC(=O)N1CCC(N(C(=O)Nc2ccc(F)cc2)C2CCCC2)CC1	1.1	0.9	-1.8	1.0	8.0	-10.8
NNC(=O)CNC(c1ccccc1)c1cc(Br)ccc1NC(=O)CCN1CCOCC1 (stereo unspecified)	0.8	0.9	6.8	-4.6	11.3	16.1
O=C(c1ccc(Cl)nc1)N1CCc2ccccc2C1	0	0.5	-23.8	21.5	46.9	98.0*
O=C(Nc1ccc(Cl)cc1)c1cccnc1N1CCCCC1	0.2	0.2	-0.5	2.8	78.4*	79.4*
CCC(Sc1ccccn1)C(=O)Nc1nnc(C)s1 (stereo unspecified)	0.4	0.4	2.0	1.9	62.9*	55.6*
Cc1onc(-c2ccccc2Cl)c1C(=O)Nc1ccccc1C(=O)NC(C)C	0.6	0.2	nt	nt	78.6*	42.6
Cc1ccc(C)c2c1[nH]c1ccc([N+](=O)[O-])cc12	0.2	0.4	8.9	-9.0	60.8*	78.0*
Cc1ccc2c(C)nc(Nc3nc(CSc4nnc(C)s4)cc(=O)[nH]3)nc2c1	1	0.8	-7.7	8.9	17.4	-0.5
C=CCn1c(=O)c2c(nc3n2CCS3)n(C)c1=O	1	1	5.1	-2.3	-0.2	-3.7
Cc1cc(C(F)(F)F)nn1Cc1n[nH]c(=S)n1Cc1ccccc1	nt	nt	-2.1	7.3	nt	nt
O=C(c1ccco1)N1CCN(S(=O)(=O)Cc2ccc(Cl)cc2)CC1	0.2	0.7	6.4	-2.8	31.2	77.9*
N#CC1(C#N)C2=C(CCCC2)NC(c2ccccc2)C1(C#N)C#N (stereo unspecified)	0.9	0.6	8.1	-8.9	40.5	14.8
O=C(CSc1nnc(CNc2ccccc2)o1)N1CCCc2ccccc21	0.7	0.7	-10.5	8.4	25.3	26.0
CCOc1ccc(-c2onc(C(F)(F)F)c2-c2cscn2)c(O)c1	0.7	1.8	6.7	-4.9	-77.8	26.2
N/C(Cc1ccc(Cl)cc1)=N\OC(=O)c1ccc2ccccc2c1	1.1	0.8	-5.1	8.2	17.2	-14.8
Cc1ccc2c(c1)C(N1CCCC1=O)CC(c1ccco1)N2 (stereo unspecified)	0.2	0.7	2.2	0.3	28.7	77.7*
CCCC/C(O)=C1\C(=O)CC(C)(C)CC1=Nc1ccccc1OC	0.1	0.1	-10.4	10.2	90.3*	93.2*
CCOCCCNC(=O)c1cc2sc(Cl)cc2n1CC	0.5	0.8	nt	nt	22.2	52.1*
CCOC(=O)CCN(Cc1sccc1C)S(=O)(=O)c1ccc(F)cc1	0.1	0.3	-13.9	10.7	65.6*	85.1*
Cn1nnnc1SCC(=O)N1CCN(c2ccccc2)CC1	0.6	1.2	nt	nt	-22.6	41.0
SMILES	CYP2C19 act	CYP2C9 act	sEH inhibitor	sEH activator	CYP2C9 inhib	CYP2C19 inhib
CC(C)CCNC(=O)CCCOc1ccccc1	0.5	1.1	28.9	-32.8	-12.1	54.3*
Cc1ccc(S(=O)(=O)Nc2ccc(N3CCOCC3)cc2)cc1	0	0.1	-18.7	12.2	94.4*	96.4*
COc1ccc(C(=O)Nc2ccc3oc(Cc4ccc(Cl)cc4)nc3c2)cc1OC	0.9	0.8	nt	nt	20.6	9.9
COc1ccc(N2CCN(C(=O)c3cc4c(-c5cccc(OC)c5)nn(C)c4s3)CC2)cc1	0.8	0.5	nt	nt	51.3*	22.9
O=C(Nc1ccc(Cl)c(Cl)c1)c1ccncc1	0	0.5	11.0	-12.5	53.7*	96.3*
O=C(Nc1ccnc(-c2cccnc2)n1)c1ccc(Cl)cc1	0.9	0.9	8.4	-6.5	14.2	6.8
Cc1ccc(C)c2c1[nH]c1ccccc12	0.1	1	-3.1	1.7	2.6	86.2*
Cc1cccc(CS(=O)(=O)Cc2ccc(C(=O)NCCN3CCCCC3C)o2)c1 (stereo unspecified)	0.9	0.8	nt	nt	18.8	5.7
CCn1c(COc2ccc(C)cc2)nnc1SCC(=O)Nc1ccc2c(c1)OCCO2	0.9	0.7	-5.8	7.3	28.1	8.6
Cc1cc2nn(-c3cccc4ccccc34)nc2cc1NC(=O)c1cccs1	0.7	0.7	-7.7	7.4	29.2	29.5
O=C(OCCn1cncn1)c1cc2ccccc2oc1=O	0.8	0.9	nt	nt	12.5	16.5
COc1ccc(OC)c(C2C(C#N)=C(N)Oc3c2c(C)nn3-c2ccc(C)cc2)c1 (stereo unspecified)	0.9	0.5	9.6	-9.8	48.4	12.8
N#Cc1ccc(CSc2nnc(-c3cccc(S(=O)(=O)N4CCCCC4)c3)o2)cc1	0.8	0.8	-15.2	16.0	19.1	20.1
Cc1ccc(OCc2nc(C#N)c(NCc3ccco3)o2)cc1	0.1	0	-12.7	15.8	100.3*	90.3*
O=C1CCCc2[nH]nc(-c3cccnc3)c21	1.1	1.1	-5.3	4.4	-6.5	-11.7
CCOc1cc(/C=C2\N=C(SCC)SC2=O)cc([N+](=O)[O-])c1OC(C)=O	1.1	0.3	-4.5	2.5	71.7*	-8.4
CCCCOc1ccccc1C1C(C(N)=O)=C(C)Nc2nnnn21 (stereo unspecified)	1	1	-10.6	8.6	-0.9	-1.9
COc1cc(CNCCSc2nnnn2C)cc(OC)c1OC	0.4	1	2.6	-2.8	4.5	56.7*
COc1cc(C2C(C(C)=O)=C(C)Nc3ncnn32)ccc1O (stereo unspecified)	1.1	1.1	6.2	-6.5	-5.8	-14.1
COc1ccc(OC)c(S(=O)(=O)Nc2ccc3oc4c(c3c2)C(=O)CCC4)c1	0.4	0.1	-9.5	12.1	93.7*	57.0*
CCOC(=O)c1c(CN2CCOCC2)n(-c2ccccc2)c2cc(Br)c(O)cc12	0.4	0.4	-0.3	0.2	64.5*	56.8*
CCC(c1nnnn1Cc1ccc2c(c1)OCO2)N1CCN(c2ccc(F)cc2)CC1 (stereo unspecified)	0.6	0.1	-2.2	1.8	87.1*	43.0
CS(=O)(=O)N(CC(=O)N1CCCC1)c1cccc(Cl)c1Cl	0.9	1	-7.0	5.5	1.8	14.7
O=C(c1cccc(OC(F)F)c1)N1CCN(c2ncccn2)CC1	0.5	0.3	-0.3	-0.9	67.5*	47.6
CCOc1ccccc1OCCOc1ccccc1CC	0.7	1	-9.7	13.2	1.8	30.4

Source: PubChem
